# Source: PubChem BioAssay (NCI)
# Compounds without any hit were thinned out: in the full panel of roughly 83,000, 20% have a hit.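 Cell lines were cultured in 96-well plates, exposed to a single compound concentration, and assessed for percent growth 48 hours later.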 Values without a mark were called inactive. Calls of active or inactive are those of the source. The calls were made as follows: active = growth percent below 10; inactive = the rest.
# System: MDA-MB-468 breast
# Assay: NCI-60 one-dose screen, 48 h (100 = growth as untreated, 0 = no growth, -100 = all killed)
# Conditions: 10 µM unless noted
row,Structure (SMILES),growth
1,CCNC(=NCCCN(C)C)N/C(N)=N/c1nc2ccccc2s1,94.3%
2,CSc1nc2c(c(=O)[nH]1)C(c1ccc(Cl)cc1)C1=C(N2)/C(=C/c2ccc(Cl)cc2)CNC1 (stereo not given),48.4%
3,CCN(C(=O)c1cc2ccccc2[nH]1)[C@H]1CCC[C@@H](NCc2ccc(OC)cc2)C1,80.7%
4,CCn1c(Sc2nnc(NC(C)=O)s2)nc2c1c(=O)n(C)c(=O)n2C,87.5%
5,CC(=O)O[C@@H]1CC2C(C)(C)CCCC2(C)C2=C1C(=O)C(C(C)C)=CC2=O (stereo not given in full),-35.6% (active)
6,COc1cc2oc(-c3cccc(C(=O)Nc4ccc(Cl)cc4)c3)cc(=O)c2c(OC)c1OC,43.6%
7,CC/C=C\C[C@H](O)C/C=C1/C(=O)C=C[C@@H]1C/C=C\CCCC(=O)NC(C)C,1.98% (active)
8,COc1ccc(C(=O)Cn2c(C(=O)c3ccc(Cl)cc3)nc3ccccc32)cc1,63.9%
9,C/C(=C(/C)C1CC1CCNC1CCC(NC(=O)OC(C)(C)C)CC1)c1ccccc1 (stereo not given),35.3%
10,Oc1cccc(CCc2ccc(Oc3cc(CCc4cccc(O)c4)cc(O)c3O)cc2)c1,82.5%
11,NS(=O)(=O)c1cccc(Nc2nc(SCC(=O)c3ccc(Cl)cc3)nc3c2CCC3)c1,79.8%
12,COc1ccc(-c2nn(-c3ccccc3)cc2/C=C2/SC(=S)N(C)C2=O)cc1,89.1%
13,COc1cc(C2CC(=O)Nc3n[nH]c(-c4ccccc4)c32)cc(OC)c1OC (stereo not given),38.5%
14,Fc1ccccc1Nc1n[nH]c(=S)s1,106%
15,Fc1cc2[nH]ncc2c2c3c(c(-c4cn[nH]c4C(F)(F)F)nc12)CCCC3,-20.3% (active)
16,O=C(C[n+]1ccccc1Cl)c1ccc2c(c1)CCCC2,45.1%
17,O=C(NN1C(=O)CSC1c1ccc(Cl)cc1)c1[nH]c2ccc(F)cc2c1-c1ccccc1 (stereo not given),69.3%
18,O=C(Nc1ccc(F)c(F)c1)c1cc(-c2ccc(F)cc2F)ccc1O,-8.51% (active)
19,NC(=NCCCOc1ccc(Cl)cc1)Nc1ccc(C(F)(F)F)cc1,-8.47% (active)
20,C[n+]1c2ccccc2nc2ccccc21,9.7% (active)

row,Structure (SMILES),growth
1,CCCCc1ccc(N=Nc2ccc(OCC[N+](C)(C)C)cc2)cc1,4.13% (active)
2,CCN(CC)N=Nc1nn(C(=O)Nc2ccc(Cc3ccccc3)cc2)c2ccc(Cl)cc12,101%
3,C[C@@H]1O[C@@H](O[C@@H]2C[C@H](c3ccc4c(c3O)C(=O)C3=C(C4=O)[C@@]4(O)C(=O)C[C@](C)(O)C[C@@]4(O)C=C3)O[C@H](C)[C@H]2O)C[C@H](O)[C@@H]1O,106%
4,CC1(C)C=CC[C@]2(C)[C@H]3CC[C@@H]4[C@H]5[C@H](C(=O)/C=C/c6cccnc6)CC[C@]5(CO)CC[C@@]4(C)[C@]3(C)CC[C@@H]12,-60.7% (active)
5,CNc1ccc(Br)c2c1C(=O)c1ccccc1C2=O,112%
6,COc1ccc2oc(=O)cc(C3c4ccc([nH]4)C(c4cc(=O)oc5ccc(OC)cc45)c4ccc([nH]4)C(c4cc(=O)oc5ccc(OC)cc45)c4ccc([nH]4)C(c4cc(=O)oc5ccc(OC)cc45)c4ccc3[nH]4)c2c1 (stereo not given),-38.6% (active)
7,CCOC(=O)C(C#N)Cc1ccccc1 (stereo not given),115%
8,CC1(C)CNC(=O)N1,98.2%
9,COC(=O)c1ccc(NC(N)=NCCC(C)(C)c2ccc(C(F)(F)F)cc2)nc1,-14.2% (active)
10,COc1cc(C(=O)c2cnc(-c3c[nH]c4cccc(C)c34)[nH]2)cc(OC)c1OC,2% (active)
11,O=C1NC(=O)C(c2ccccc2)O1 (stereo not given),106%
12,COC(=O)c1cc(-c2cc(OC)c(OC)c(OC)c2)[nH]c1N/N=C/c1c(Cl)cccc1Cl,-9.15% (active)
13,O=C(Nc1ccc(I)cc1)c1cc([N+](=O)[O-])ccc1O,9.76% (active)
14,CCN1CCN(CCNc2nccc(-c3c(-c4cccc(OC)c4)nc4occn34)n2)S1(=O)=O,100%
15,C=C(CNCCc1ccc(O)cc1)[C@@H]1CC[C@]2(CO)CC[C@]3(C)[C@H](CC[C@@H]4[C@@]5(C)CCC(=O)C(C)(C)[C@@H]5CC[C@]43C)[C@@H]12,8.97% (active)
16,COc1cc2c(cc1OCCCOC1=C=C=C(c3ccc4c(c3)c3cc(-c5ccc(OCCCOc6cc7c(cc6OC)C(=O)N6CCC[C@H]6C=N7)cc5)ccc3n4S(=O)(=O)c3ccc(C)cc3)C=C1)N=C[C@@H]1CCCN1C2=O,-17% (active)
17,CCC1C(=O)COC1=O (stereo not given),103%
18,Cc1cc(N(CCNc2ccnc3cc(Cl)ccc23)Cc2ccc3c(c2)OCO3)nc(N2CCCC2)n1,-39.4% (active)
19,Cc1ccc(-c2nc3nc(-c4ccc(F)cc4)nc(N4CCNCC4)c3o2)cc1,54.3%
20,COc1cc2ncnc(Nc3ccc(S(=O)(=O)Nc4cc(C)on4)cc3)c2cc1OCCCN1CCN(c2ccc([N+](=O)[O-])cc2)CC1,115%
